Inconclusive results are not listed. The source made the active and inactive calls. Calls come from the whole dose curve; as a rule, active = well fitted inhibition curve with a large enough effect; inconclusive = small, poorly fitted or top-dose-only effect; inactive = flat fitted curve, though single readings scatter.
Assays:
P94_40 = assay: qHTS profiling for inhibitors of Plasmodium falciparum proliferation (AID 504749); note: potency is the fitted concentration of half-maximal effect; settings: P. falciparum in erythrocytes, SYBR Green DNA, 72 h; series mostly up to 28.7 µM
Method in brief: (§1)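 Three-day growth assay of blood-stage parasites in erythrocytes (0.3% parasitemia, 2.5% hematocrit) at 37 C, 5% CO2, quantified by SYBR Green DNA staining after overnight detergent lysis.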

PAD = assay: as above; settings: P. falciparum in erythrocytes, SYBR Green DNA, 72 h; series mostly up to 28.7 µM
Method in brief: as §1

PC15 = assay: as above; settings: P. falciparum in erythrocytes, SYBR Green DNA, 72 h; series mostly up to 28.7 µM
Method in brief: as §1

PC26 = assay: as above; settings: P. falciparum in erythrocytes, SYBR Green DNA, 72 h; series mostly up to 28.7 µM
Method in brief: as §1

PC49 = assay: as above; settings: P. falciparum in erythrocytes, SYBR Green DNA, 72 h; series mostly up to 28.7 µM
Method in brief: as §1

SC27B = assay: as above; settings: P. falciparum in erythrocytes, SYBR Green DNA, 72 h; series mostly up to 28.7 µM
Method in brief: as §1

TAB109 = assay: as above; settings: P. falciparum in erythrocytes, SYBR Green DNA, 72 h; series mostly up to 28.7 µM
Method in brief: as §1

TAB113 = assay: as above; settings: P. falciparum in erythrocytes, SYBR Green DNA, 72 h; series mostly up to 28.7 µM
Method in brief: as §1

TAB165 = assay: as above; settings: P. falciparum in erythrocytes, SYBR Green DNA, 72 h; series mostly up to 28.7 µM
Method in brief: as §1

MCC-13 = assay: qHTS assay to identify novel small-molecules to repurpose for Merkel cell carcinoma treatment (AID 1296009); settings: MCC and control cell lines, CellTiter-Glo viability, 72 h; series mostly up to 46 µM
Method in brief: (§2)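 After compound transfer in DMSO, plates were kept 72 hr at 37 degree celsius. Luminescent ATP signal from CellTiter-Glo served as viability measure, normalized against DMSO and no-cell controls.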

MCC-26 = assay: as above; settings: MCC and control cell lines, CellTiter-Glo viability, 72 h; series mostly up to 46 µM
Method in brief: as §2

W2 = assay: qHTS profiling for inhibitors of Plasmodium falciparum proliferation (AID 504749); note: potency is the fitted concentration of half-maximal effect; settings: P. falciparum in erythrocytes, SYBR Green DNA, 72 h; series mostly up to 28.7 µM
Method in brief: as §1

MKL-1 = assay: qHTS assay to identify novel small-molecules to repurpose for Merkel cell carcinoma treatment (AID 1296009); settings: MCC and control cell lines, CellTiter-Glo viability, 72 h; series mostly up to 46 µM
Method in brief: as §2

HEK293T = assay: as above; settings: MCC and control cell lines, CellTiter-Glo viability, 72 h; at 44.8 µM (top of the series) unless noted
Method in brief: as §2

Measured: Potency
Note: nearly all actives have a fitted effect of over 60% in size.

CCN1CCN(c2cc3c(cc2F)c(=O)c(C(=O)O)cn3C2CC2)CC1
not listed: MCC-13 | MCC-26 | W2 | MKL-1 | HEK293T
inactive: all other assays above

CCCCCCCCCCCCCCCCOP(=O)([O-])OCC[N+](C)(C)C
not listed: W2 | MKL-1 | HEK293T
inactive: all other assays above

O=C(O)CCCCC(=O)O
not listed: MCC-13 | MCC-26 | MKL-1 | HEK293T
inactive: all other assays above

Cc1c(C(N)=O)cc([N+](=O)[O-])cc1[N+](=O)[O-]
not listed: MCC-13 | MCC-26 | W2 | MKL-1 | HEK293T
inactive: all other assays above

OC[C@@H](O)[C@@H](O[C@@H]1O[C@H](CO)[C@H](O)[C@H](O)[C@H]1O)[C@H](O)[C@@H](O)CO
inactive: MCC-13 | MCC-26 | MKL-1

CC(C)(Oc1ccc(Cl)cc1)C(=O)O
not listed: MCC-26 | HEK293T
inactive: all other assays above

CCCCc1nc(Cl)c(CO)n1Cc1ccc(-c2ccccc2-c2nn[nH]n2)cc1
active: P94_40 10 µM | TAB165 8.91 µM | W2 10.7 µM
inactive: PC15 | PC49

NC(=O)CC[C@@H]1NC(=O)[C@H](Cc2ccccc2)NC(=O)[C@H](Cc2ccc(O)cc2)NC(=O)CCSSC[C@@H](C(=O)N2CCC[C@H]2C(=O)N[C@@H](CCCN=C(N)N)C(=O)NCC(N)=O)NC(=O)[C@H](CC(N)=O)NC1=O
inactive: MCC-13 | MKL-1

O=C1OC(c2ccc(O)cc2)(c2ccc(O)cc2)c2ccccc21
not listed: HEK293T
inactive: all other assays above

CC(C)NC[C@@H](O)COc1cccc2ccccc12
active: P94_40 12.6 µM | PC15 8.91 µM | TAB109 12.6 µM | TAB165 7.94 µM | W2 1.69 µM

NCCCC[C@H](N[C@@H](CCc1ccccc1)C(=O)O)C(=O)N1CCC[C@H]1C(=O)O
inactive: all assays above

Oc1c(Cl)cc(Cl)cc1Sc1cc(Cl)cc(Cl)c1O
not listed: MCC-13 | MCC-26 | MKL-1 | HEK293T
inactive: all other assays above

CNCCC(Oc1ccccc1C)c1ccccc1 (stereo unspecified)
active: W2 3.79 µM
inactive: P94_40 | PAD | SC27B | TAB109 | TAB113

Cc1c(F)c(N2CCNC(C)C2)cc2c1c(=O)c(C(=O)O)cn2C1CC1 (stereo unspecified)
inactive: all assays above

CC(C)(CO)[C@@H](O)C(=O)NCCCO
not listed: HEK293T
inactive: all other assays above
